Out of some 320,000 compounds screened, about 2,100 (0.66%) were called active. Roughly 53% stayed inconclusive and do not appear here. The call rests on the fitted dose curve; in most records, active means well fitted inhibition curve with a large enough effect in the signal ratio, with a control signal flat (not every such curve was filed as active); inconclusive means small, poorly fitted or top-dose-only effect, or effect the other way, or a change in a side signal; inactive means flat fitted curve, though single readings scatter; the % refers to the signal ratio. Only a selection was taken, and actives are over-represented in it overall.
Experiment: qHTS Assay for Lipid Storage Modulators in Drosophila S3 Cells;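 on cell number change: cells counted by Cell Tracker Red CMTPX staining in the red channel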; on lipid storage change, negative = inhibition: on the % scale 0 is the no-effect control and ±100 the full control effect
Settings: BODIPY lipid droplet fluorescence, 18-24 h, cells fed with added oleic acid; cell number change: measured here: cell count max response; series mostly up to 46.1 µM; lipid storage change, negative = inhibition: at the top concentration
Procedure, shortened: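 Laser-scanning cytometry quantifies lipid droplet accumulation (500–530 nm total intensity; droplet/cell object ratio) in oleic acid-fed (400 uM added) Drosophila S3 cells treated with a concentration series. 20 uM Triacsin C defined 100% inhibition.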
Potency means the concentration at half of the fitted maximal effect.

For CC(=O)c1ccc(NC(=S)NC(=O)/C=C/c2ccco2)cc1, which “outcome” value is on record?
Its value is “inactive”.

And the cell number change?
The cell number change was -2.35%.

Which results are given for Cc1ccc(C(=O)OCC(=O)Nc2ccc3c(c2)OCO3)cc1S(=O)(=O)N1CCOCC1?
lipid storage change, negative = inhibition: 12.5% (inactive); cell number change: -2.32%

With COc1ccc(S(=O)(=O)c2c(O)c3ccc(C(=O)Nc4ccccc4)cc3[nH]c2=O)cc1 as the molecule, how does the “lipid storage change, negative = inhibition” value read?
Its value is 26.4% (inactive).

What about the cell number change of the same molecule?
Its cell number change is 23%.

With Cc1cccc(NC(=O)C2CC(=O)n3cnnc3S2)c1 (configuration not stated) as the molecule, how does the Potency read?
Its Potency is 13 µM (active).

And the cell number change?
The cell number change was -1.17%.

With CC1(c2ccc(OCC#N)cc2)C=C(c2ccc(OCC#N)cc2)n2nc(C(F)(F)F)nc2N1 (configuration not stated) as the molecule, how does the “lipid storage change, negative = inhibition” value read?
The value was -10.8% (inactive).

What about the cell number change of the same molecule?
The cell number change was -2.27%.

Which results are given for CCOc1ccc(C(=O)OCC(=O)N2CC(C)OC(C)C2)cc1OCC (configuration not stated)?
outcome: inactive; cell number change: -6.35%

Which results are given for CC(=O)NS(=O)(=O)c1ccccc1?
lipid storage change, negative = inhibition: -11.7% (inactive); cell number change: -6.94%

Which “lipid storage change, negative = inhibition” value does the source give for CCCCNC(=S)N/N=C/c1sccc1C here?
Its value is 9.84% (inactive).

And the cell number change?
Its cell number change is -1.93%.

With CC(C)(C)c1ccc(/C=C/C(=O)N2CCOCC2)cc1 as the molecule, how does the “outcome” value read?
Its value is “inactive”.

And the cell number change?
Its cell number change is -2.69%.

With CCN(CC(=O)Nc1ccccc1C(F)(F)F)C(=O)CSCc1ccc(C)cc1 as the molecule, how does the “lipid storage change, negative = inhibition” value read?
The value was 14.9% (inactive).

And the cell number change?
Its cell number change is 3.04%.

For NC(=O)C1CCN(CC(O)CSc2ccccc2)CC1 (configuration not stated), which “lipid storage change, negative = inhibition” value is on record?
Its value is 22.1% (inactive).

For Cn1cc(S(=O)(=O)N2CCOCC2)cc1C(=O)Nc1cccc(Cl)c1, which Potency is on record?
Its Potency is 7.31 µM (active).

And the cell number change?
The cell number change was -6.63%.

What does the source list for CN1CCN(C(c2ccc(Br)cc2)c2cc(Cl)c3cccnc3c2O)CC1 (configuration not stated)?
Potency: 20.6 µM (active); cell number change: 5.13%

Which results are given for CC1(C)CC(C(CC(=O)Nc2nccs2)c2ccccc2)CCO1 (configuration not stated)?
lipid storage change, negative = inhibition: -0.125% (inactive); cell number change: -3.73%

Which Potency does the source give for CCOC(=O)c1ccc(-c2ccc(/C=N/NC(=O)CN(c3ccccc3Br)S(C)(=O)=O)o2)cc1 here?
The Potency was 9.2 µM (active).

What about the cell number change of the same molecule?
The cell number change was -15.9%.

With CCc1ccc(-c2cc(C)no2)cc1S(=O)(=O)N1CC(=O)Nc2ccccc21 as the molecule, how does the Potency read?
Its Potency is 4.11 µM (active).

What about the cell number change of the same molecule?
The cell number change was -17.1%.

For COc1ccc(Cl)cc1NC(=O)NCC1CCN(Cc2cc(C)ccc2C)CC1, which “lipid storage change, negative = inhibition” value is on record?
Its value is -4.05% (inactive).

And the cell number change?
The cell number change was -15.2%.

Which “outcome” value does the source give for Cn1c(CCNC(=O)c2ccc(Cl)cc2)n[nH]c1=S here?
The value was “inactive”.

And the cell number change?
Its cell number change is -13.4%.

Which “outcome” value does the source give for CC(=O)Nc1ncc(Cc2cccc(Cl)c2Cl)s1 here?
Its value is “inactive”.

With CC(C)c1ccc(/C=C2\SC(=S)N(CCC(=O)N3CCCCC3CCO)C2=O)cc1 (configuration not stated) as the molecule, how does the “outcome” value read?
Its value is “inactive”.

What about the cell number change of the same molecule?
The cell number change was -22.4%.

For COc1ccc(S(=O)(=O)N2CCC(C(=O)NCC3CCCO3)CC2)cc1 (configuration not stated), which “outcome” value is on record?
The value was “inactive”.

For O=C(NC(CCl)c1ccccc1)c1ccc(Cl)cc1 (configuration not stated), which “lipid storage change, negative = inhibition” value is on record?
Its value is 1.15% (inactive).

What about the cell number change of the same molecule?
Its cell number change is 13.4%.

With COc1ccc(S(=O)(=O)N2CCN(c3ccccn3)CC2)c(OC)c1 as the molecule, how does the “lipid storage change, negative = inhibition” value read?
Its value is -23.1% (inactive).

What about the cell number change of the same molecule?
Its cell number change is -13%.

What does the source list for O=C1CN(C(=O)CNC(=O)c2cccc(Cl)c2)c2ccccc2N1?
lipid storage change, negative = inhibition: 0.224% (inactive); cell number change: 17%

What does the source list for O=C(NCc1ccc(F)cc1)C1CC(=O)N(CCc2ccccc2)C1 (configuration not stated)?
outcome: inactive; cell number change: 15.8%

— PubChem BioAssay AID2685 (National Center for Advancing Translational Sciences (NCATS), 2010)
